In PubChem BioAssay (NCI):
The panel holds about 79,000 compounds, 15% with a hit somewhere; the sample as a whole holds those more often. Unmarked numbers belong to inactive results. Calls of active or inactive are those of the source. Rule as the data show it: active = growth inhibition above about 70%; inactive = the rest.

Tests used:
[1] = NCI Yeast Anticancer Drug Screen. Data for the wt1 strain (AID 149);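 also: 0% = growth of vehicle-treated wt1 cultures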; details: S. cerevisiae wt1 strain (SPY 50644) growth inhibition, hits give high values
How it was run: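 Compounds are added to wt1 yeast cultures. Growth is then measured. Inhibition is expressed relative to vehicle-treated controls.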

[2] = NCI Yeast Anticancer Drug Screen. Data for the rad50EPP+ strain (AID 151);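 also: 0% = growth of vehicle-treated control cultures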; details: S. cerevisiae rad50 mutant strain, hits give high values
How it was run: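 Strain rad50EPP+; compound exposure; % growth inhibition vs vehicle.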

[3] = NCI Yeast Anticancer Drug Screen. Data for the rad50 strain (AID 155);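 also: 0% = growth of vehicle-only cultures of the same strain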; details: S. cerevisiae rad50 strain growth inhibition, hits give high values
How it was run: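 Inhibition values express reduced yeast growth in compound-treated cultures relative to vehicle-treated controls.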

[4] = NCI Yeast Anticancer Drug Screen. Data for the mec2-1 strain (AID 157); details: S. cerevisiae mec2-1 strain, hits give high values
How it was run: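 Cells of the genetically defined mec2-1 yeast strain are incubated with test compound. Inhibition of growth is calculated against vehicle-treated controls.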

[5] = NCI Yeast Anticancer Drug Screen. Data for the rad14 strain (AID 159);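 also: 0% = growth of vehicle-treated control cultures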; details: S. cerevisiae rad14 strain growth inhibition, hits give high values
How it was run: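 A mutant yeast strain defective in DNA damage repair is treated with compound; inhibition of its growth is scored against untreated, vehicle-exposed cultures.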

[6] = NCI Yeast Anticancer Drug Screen. Data for the sgs1 mgt1 strain (AID 161);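 also: 0% = growth of cultures given vehicle only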; details: S. cerevisiae sgs1 mgt1 strain, hits give high values
How it was run: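 Mutant yeast exposed to compound; growth scored against vehicle-only wells.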

[7] = NCI Yeast Anticancer Drug Screen. Data for the CLN2oe strain (AID 163);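 also: 0% = growth of vehicle-only control cultures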; details: S. cerevisiae CLN2oe strain, hits give high values
How it was run: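 Strain altered in cell-cycle control, incubated with compound; growth compared to solvent-treated controls.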

[8] = NCI Yeast Anticancer Drug Screen. Data for the cln2 rad14 strain (AID 165);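 also: 0% = growth equal to vehicle treated cultures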; details: S. cerevisiae cln2 rad14 strain, hits give high values
How it was run: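 The screen exposed genetically defined yeast (cln2 rad14) to test compounds and scored growth inhibition relative to vehicle-treated controls.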

[9] = NCI Yeast Anticancer Drug Screen. Data for the bub3 strain (AID 167); details: S. cerevisiae bub3 mutant strain, hits give high values
How it was run: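 Steps: expose the mutant yeast strain to compound; grow alongside vehicle-treated cultures; measure growth; express inhibition against the vehicle cultures.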

[10] = NCI Yeast Anticancer Drug Screen. Data for the sgs1 strain (AID 173);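 also: 0% = growth of vehicle-only control cultures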; details: S. cerevisiae sgs1 mutant, hits give high values
How it was run: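 Inhibition of yeast growth served as the measure. The mutant strain was treated with each compound, and growth was normalised to cultures receiving vehicle alone.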

[11] = NCI Yeast Anticancer Drug Screen. Data for the mlh1 rad18 strain (AID 175); details: S. cerevisiae mlh1 rad18 strain growth inhibition, hits give high values
How it was run: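 Compound-treated yeast growth, normalised to vehicle controls. Strain bears defined DNA repair mutations.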

[12] = NCI Yeast Anticancer Drug Screen. Data for the rad18 strain (AID 177); details: S. cerevisiae rad18 mutant growth inhibition, hits give high values
How it was run: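 Inhibition values reflect reduced yeast growth compared with vehicle-treated controls, using a strain engineered with a DNA damage repair defect.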

[13] = NCI Yeast Anticancer Drug Screen. Data for the mgt1 strain (AID 153); details: S. cerevisiae mgt1 mutant growth inhibition, hits give high values
How it was run: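 Read-out: yeast growth inhibition vs vehicle control. Strain mgt1, drawn from a panel altered in DNA damage repair or cell cycle control.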

[14] = NCI Yeast Anticancer Drug Screen. Data for the wt2 strain (AID 169);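 also: 0% = growth of vehicle-treated yeast cultures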; details: S. cerevisiae wt2 strain growth inhibition, hits give high values
How it was run: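 Steps: yeast strain treated with compound; growth recorded; inhibition calculated relative to cultures given vehicle alone.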

[15] = NCI Yeast Anticancer Drug Screen. Data for the mlh1 strain (AID 171);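 also: 0% = growth of vehicle-treated control cultures of the same strain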; details: S. cerevisiae mlh1 strain growth inhibition, hits give high values
How it was run: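 Yeast screen: mutant strain plus compound, growth scored against vehicle control wells.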

[16] = at 5.0 µM (retest, dose inferred, filed as 0.5)
[17] = at 50.0 µM (retest, dose inferred, filed as 5.0)

COC(=O)c1oc([N+](=O)[O-])c(Cl)c1Cl
growth inhibition ([1]; at 1.2 µM): 26%
growth inhibition ([1]; at 3.7 µM): 22%
growth inhibition ([1]; at 11.0 µM): 39%
growth inhibition ([1]; at 33.0 µM): 89% (active)
growth inhibition ([1]; at 100.0 µM): 99% (active)
growth inhibition ([2]; at 1.2 µM): 95% (active)
growth inhibition ([2]; at 3.7 µM): 93% (active)
growth inhibition ([2]; at 11.0 µM): 93% (active)
growth inhibition ([2]; at 33.0 µM): 98% (active)
growth inhibition ([2]; at 100.0 µM): 98% (active)
growth inhibition ([3]; at 1.2 µM): 95% (active)
growth inhibition ([3]; at 3.7 µM): 79% (active)
growth inhibition [3, 16]: 21%
growth inhibition ([3]; at 11.0 µM): 86% (active)
growth inhibition ([3]; at 33.0 µM): 96% (active)
growth inhibition [3, 17]: 99% (active)
growth inhibition ([3]; at 50.0 µM): 97% (active)
growth inhibition ([3]; at 100.0 µM): 98% (active)
growth inhibition ([4]; at 1.2 µM): 94% (active)
growth inhibition ([4]; at 3.7 µM): 70% (active)
growth inhibition [4, 16]: 35%
growth inhibition ([4]; at 11.0 µM): 73% (active)
growth inhibition ([4]; at 33.0 µM): 99% (active)
growth inhibition [4, 17]: 100% (active)
growth inhibition ([4]; at 50.0 µM): 99.7% (active)
growth inhibition ([4]; at 100.0 µM): 99% (active)
growth inhibition ([5]; at 1.2 µM): 99% (active)
growth inhibition ([5]; at 3.7 µM): 71% (active)
growth inhibition ([5]; at 11.0 µM): 90% (active)
growth inhibition ([5]; at 33.0 µM): 99% (active)
growth inhibition ([5]; at 100.0 µM): 99% (active)
growth inhibition [6, 16]: 36%
growth inhibition [6, 17]: 99% (active)
growth inhibition ([6]; at 50.0 µM): 99% (active)
growth inhibition ([7]; at 1.2 µM): 98% (active)
growth inhibition ([7]; at 3.7 µM): 45%
growth inhibition ([7]; at 11.0 µM): 79% (active)
growth inhibition ([7]; at 33.0 µM): 92% (active)
growth inhibition ([7]; at 100.0 µM): 99% (active)
growth inhibition [8, 16]: 10%
growth inhibition [8, 17]: 99% (active)
growth inhibition ([8]; at 50.0 µM): 98.5% (active)
growth inhibition ([9]; at 1.2 µM): 71% (active)
growth inhibition ([9]; at 3.7 µM): 41%
growth inhibition [9, 16]: 47%
growth inhibition ([9]; at 11.0 µM): 34%
growth inhibition ([9]; at 33.0 µM): 97% (active)
growth inhibition [9, 17]: 100% (active)
growth inhibition ([9]; at 50.0 µM): 99.2% (active)
growth inhibition ([9]; at 100.0 µM): 98% (active)
growth inhibition ([10]; at 1.2 µM): 82% (active)
growth inhibition ([10]; at 3.7 µM): 57%
growth inhibition ([10]; at 11.0 µM): 78% (active)
growth inhibition ([10]; at 33.0 µM): 96% (active)
growth inhibition ([10]; at 100.0 µM): 96% (active)
growth inhibition [11, 16]: 58%
growth inhibition [11, 17]: 99% (active)
growth inhibition ([11]; at 50.0 µM): 99.5% (active)
growth inhibition ([12]; at 1.2 µM): 93% (active)
growth inhibition ([12]; at 3.7 µM): 92% (active)
growth inhibition ([12]; at 11.0 µM): 89% (active)
growth inhibition ([12]; at 33.0 µM): 98% (active)
growth inhibition ([12]; at 100.0 µM): 99% (active)

S=P(N1CC1)(N1CC1)N1CC1
growth inhibition ([1]; at 1.2 µM): -3%
growth inhibition ([1]; at 3.7 µM): -3%
growth inhibition ([1]; at 11.0 µM): -2%
growth inhibition ([1]; at 33.0 µM): -2%
growth inhibition ([1]; at 100.0 µM): -22%
growth inhibition ([13]; at 1.2 µM): -5%
growth inhibition ([13]; at 3.7 µM): -2%
growth inhibition ([13]; at 11.0 µM): -1%
growth inhibition ([13]; at 33.0 µM): -1%
growth inhibition ([13]; at 100.0 µM): -1%
growth inhibition ([3]; at 1.2 µM): -3%
growth inhibition ([3]; at 3.7 µM): 0%
growth inhibition ([3]; at 11.0 µM): 4%
growth inhibition ([3]; at 33.0 µM): 6%
growth inhibition ([3]; at 50.0 µM): 28.6%
growth inhibition ([3]; at 100.0 µM): 23%
growth inhibition ([4]; at 1.2 µM): -5%
growth inhibition ([4]; at 3.7 µM): -3%
growth inhibition ([4]; at 11.0 µM): -1%
growth inhibition ([4]; at 33.0 µM): -2%
growth inhibition ([4]; at 50.0 µM): -0.7%
growth inhibition ([4]; at 100.0 µM): 5%
growth inhibition ([5]; at 1.2 µM): 0%
growth inhibition ([5]; at 3.7 µM): 3%
growth inhibition ([5]; at 11.0 µM): 5%
growth inhibition ([5]; at 33.0 µM): 9%
growth inhibition ([5]; at 100.0 µM): 20%
growth inhibition ([6]; at 50.0 µM): 30.1%
growth inhibition ([7]; at 1.2 µM): -4%
growth inhibition ([7]; at 3.7 µM): 0%
growth inhibition ([7]; at 11.0 µM): -6%
growth inhibition ([7]; at 33.0 µM): -10%
growth inhibition ([7]; at 100.0 µM): -3%
growth inhibition ([8]; at 50.0 µM): 6.4%
growth inhibition ([9]; at 1.2 µM): -3%
growth inhibition ([9]; at 3.7 µM): -2%
growth inhibition ([9]; at 11.0 µM): 0%
growth inhibition ([9]; at 33.0 µM): -6%
growth inhibition ([9]; at 50.0 µM): 13.8%
growth inhibition ([9]; at 100.0 µM): -11%
growth inhibition ([14]; at 1.2 µM): -1%
growth inhibition ([14]; at 3.7 µM): -2%
growth inhibition ([14]; at 11.0 µM): -2%
growth inhibition ([14]; at 33.0 µM): -17%
growth inhibition ([14]; at 100.0 µM): 2%
growth inhibition ([15]; at 1.2 µM): 0%
growth inhibition ([15]; at 3.7 µM): -1%
growth inhibition ([15]; at 11.0 µM): -2%
growth inhibition ([15]; at 33.0 µM): 1%
growth inhibition ([15]; at 100.0 µM): 7%
growth inhibition ([10]; at 1.2 µM): -2%
growth inhibition ([10]; at 3.7 µM): -4%
growth inhibition ([10]; at 11.0 µM): -2%
growth inhibition ([10]; at 33.0 µM): 3%
growth inhibition ([10]; at 100.0 µM): 20%
growth inhibition ([11]; at 50.0 µM): -2.75%
growth inhibition ([12]; at 1.2 µM): -3%
growth inhibition ([12]; at 3.7 µM): -1%
growth inhibition ([12]; at 11.0 µM): 6%
growth inhibition ([12]; at 33.0 µM): 24%
